Consider 154 variants from a collection of fitness landscapes (doi:10.1016/j.celrep.2020.107928).

B1: Caulobacter ParB omega fusion; a variant is named by its letters at X, in order, B8GW30 (parent)
chain: MESVVVGEPGMSEGRRGLGRGLSALLGEVDAAPAQAPGEQLGGSREAPIEILQRNPDQPRRTFREEDLEDLSNSIREKGVLQPILVRPSPDTAGEYQIVAGERAWRAAQRAGLKTVPIMVRELDDLAVLEIGIIENVQRADLNVLEEALSYKVLMEKFERTQENIAQTIGKSXSHVANXMRLLXLPDEVQSYLVSGELTAXHARAIAAAADPVALAKQIIEGGLSVRETEALARKAPNLSAGKSKGGRPPRVKDTDTQALESDLSSVLGLDVSIDHRGSTGTLTITYATLEQLDDLCNRLTRGI

In all, about 81,000 sequences were measured (“one-hybrid fitness for binding NBS DNA”: median about -0.1, highest 2% from about 0.36 on). The list comes from a sample in which the highest values are over-represented; it also holds similar and randomly drawn sequences. A value given as a limit tells only on which side of the number the result lay.

The assay covers variants of B1. As to the kind of experiment: one-hybrid fitness for binding NBS DNA (the Noc-binding site; scaled: cognate 1, non-cognate 0); higher = stronger binding. The settings on record: with NBS DNA site. The procedure, abridged: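 Fitness here means the log change in variant-to-wild-type read ratio between plasmids sequenced before and after selection. That scale was set so cognate equals 1 and non-cognate equals 0. The selection was a bacterial one-hybrid screen of Caulobacter ParB libraries, four specificity codons randomised, in E. coli USO carrying a HIS3 reporter with the site 19 bp from the promoter, grown 48 hours at 37°C on M9-minus-histidine with 0.1 mM IPTG and 5 mM 3-AT.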
In the case of NWLT, the “one-hybrid fitness for binding NBS DNA” value was no more than 0.2.
The figure for YDPL is no more than 0.2; for LENS it is no more than 0.2; for ALND it is no more than 0.2.
Turning to TGNW, the “one-hybrid fitness for binding NBS DNA” value is no more than 0.2.
As for NKKT, the figure is no more than 0.2.
As for KKKT, the figure is 0.427; as for KKKR, 0.523; as for KTKR, 0.555.
As for KHVR, the “one-hybrid fitness for binding NBS DNA” value is no more than 0.2.
As for KTKP, the figure is no more than 0.2.
The figure for NKKR is 0.3.
The figure for KTVR is no more than 0.2.
KKVT: the “one-hybrid fitness for binding NBS DNA” value was no more than 0.2.
KHKR: the “one-hybrid fitness for binding NBS DNA” value worked out at 0.396.
The figure for KHKS is no more than 0.2; for KKVR it is no more than 0.2; for SSSH it is no more than 0.2.
As for GTSM, the figure is no more than 0.2; as for MDYV, no more than 0.2; as for FTRY, no more than 0.2.
As for SQTT, the figure is no more than 0.2; as for RWDE, no more than 0.2; as for GLVI, no more than 0.2.
As to CLLR, the “one-hybrid fitness for binding NBS DNA” value is no more than 0.2.
As for FWDR, the figure is no more than 0.2.
As for SYVR, the figure is no more than 0.2; as for KYKR, 0.414; as for NMKR, 0.201.
Regarding DYKR, the “one-hybrid fitness for binding NBS DNA” value is no more than 0.2.
As to SYYR, the “one-hybrid fitness for binding NBS DNA” value is no more than 0.2.
The figure for FWPP is no more than 0.2; for KMKR it is 0.4; for KMVR it is no more than 0.2.
As for SYKR, the figure is 0.378.
For KYYR, the “one-hybrid fitness for binding NBS DNA” value was no more than 0.2.
The figure for FWPR is 0.486; for RDNL it is no more than 0.2; for KNNH it is no more than 0.2.
As for FMCG, the figure is no more than 0.2.
As for KYLR, the figure is no more than 0.2; as for VTMQ, no more than 0.2; as for RNIC, no more than 0.2.
For the variant AMWM, the “one-hybrid fitness for binding NBS DNA” value was no more than 0.2.
Take TRYP: the “one-hybrid fitness for binding NBS DNA” value was no more than 0.2.
The figure for RGPH is no more than 0.2; for VTSA it is no more than 0.2.
As for MRFI, the “one-hybrid fitness for binding NBS DNA” value was no more than 0.2.
As for CKWS, the figure is no more than 0.2; as for KQKR, 0.425; as for NQKR, no more than 0.2.
The figure for DQKR is no more than 0.2.
In the case of FCKR, the “one-hybrid fitness for binding NBS DNA” value stood at 0.392.
On to KKVS, for which the “one-hybrid fitness for binding NBS DNA” value was no more than 0.2.
As for FPKR, the figure is no more than 0.2; as for FSKR, 0.218.
As for KKKS, the figure is 0.425; as for KCKR, 0.397.
The figure for KKKN is no more than 0.2.
For KPKR, the “one-hybrid fitness for binding NBS DNA” value is no more than 0.2.
As for KSKR, the figure is 0.342.
As for YLQM, the figure is no more than 0.2; as for MIYY, no more than 0.2.
As for WSMT, the “one-hybrid fitness for binding NBS DNA” value was no more than 0.2.
As for YVTI, the figure is no more than 0.2; as for WDTC, no more than 0.2.
As for QMYV, the figure is no more than 0.2; as for QARV, 0.376.
With QADV, the “one-hybrid fitness for binding NBS DNA” value is no more than 0.2.
The figure for QSSV is no more than 0.2; for QRSV it is 0.388; for QMDV it is no more than 0.2.
As for QSDV, the figure is no more than 0.2.
As for QAYV, the figure is no more than 0.2; as for QMRV, 0.45; as for QSRV, 0.396.
As for QSYV, the “one-hybrid fitness for binding NBS DNA” value is no more than 0.2.
As for QCSV, the figure is no more than 0.2.
As to QYAA, the “one-hybrid fitness for binding NBS DNA” value came out at 0.237.
As for RQRI, the figure is no more than 0.2; as for SPGV, no more than 0.2.
The figure for RRPE is no more than 0.2; for QMVE it is no more than 0.2; for VKVA it is no more than 0.2.
The figure for CPHR is no more than 0.2.
Regarding FHQR, the “one-hybrid fitness for binding NBS DNA” value is no more than 0.2.
The figure for QRFV is 0.275.
The figure for DFQV is no more than 0.2; for QRCV it is 0.406.
Regarding QRAV, the “one-hybrid fitness for binding NBS DNA” value came to 0.424.
Consider QPCV, for which the “one-hybrid fitness for binding NBS DNA” value was no more than 0.2.
The figure for QPQV is no more than 0.2.
With SFRV, the “one-hybrid fitness for binding NBS DNA” value was no more than 0.2.
As for QRQV, the figure is 0.397.
As for QCAV, the figure is no more than 0.2.
The figure for QCCV is no more than 0.2; for SFQV it is 0.447.
Regarding QCQV, the “one-hybrid fitness for binding NBS DNA” value is no more than 0.2.
The figure for SHME is no more than 0.2; for HLRR it is no more than 0.2.
As for GKSS, the figure is no more than 0.2; as for QVST, 0.318.
The figure for ALAR is no more than 0.2; for NTES it is no more than 0.2.
With QKYV, the “one-hybrid fitness for binding NBS DNA” value is no more than 0.2.
The figure for QRGV is 0.452; for QTDV it is no more than 0.2; for QKDV it is no more than 0.2.
The figure for QTYV is no more than 0.2; for QCRV it is 0.525.
Take QKRV: the “one-hybrid fitness for binding NBS DNA” value stood at 0.41.
As to QPRV, the “one-hybrid fitness for binding NBS DNA” value was no more than 0.2.
The figure for QCYV is no more than 0.2; for QTRV it is 0.576; for QSGV it is no more than 0.2.
The figure for QCGV is 0.221; for LALN it is no more than 0.2; for NRHK it is no more than 0.2.
The figure for IQAC is no more than 0.2.
EASL: the “one-hybrid fitness for binding NBS DNA” value was no more than 0.2.
In the case of KDSS, the “one-hybrid fitness for binding NBS DNA” value was no more than 0.2.
The figure for WRLM is no more than 0.2.
For the variant VHFW, the “one-hybrid fitness for binding NBS DNA” value was no more than 0.2.
As for QRHV, the figure is 0.439; as for QHQV, no more than 0.2.
As for QRNV, the figure is 0.453.
As for QCHV, the figure is 0.214.
QCNV: the “one-hybrid fitness for binding NBS DNA” value was no more than 0.2.
With QHYV, the “one-hybrid fitness for binding NBS DNA” value was no more than 0.2.
The figure for QREV is no more than 0.2.
As for QPHV, the figure is no more than 0.2; as for QRDV, no more than 0.2.
As for QHRV, the figure is 0.378; as for QRYV, 0.348.
For the variant QRRV, the “one-hybrid fitness for binding NBS DNA” value amounted to 0.574.
The figure for KSRF is no more than 0.2; for EDAY it is no more than 0.2.
The figure for VSIE is no more than 0.2; for RVLI it is no more than 0.2; for FHTT it is no more than 0.2.
As for NSFQ, the figure is no more than 0.2; as for LEVT, no more than 0.2; as for QLST, 0.413.
With QHSQ, the “one-hybrid fitness for binding NBS DNA” value was no more than 0.2.
As for QASD, the figure is no more than 0.2.
In the case of QHST, the “one-hybrid fitness for binding NBS DNA” value was 0.446.
The figure for QGST is no more than 0.2.
As for QSSN, the figure is no more than 0.2; as for QLSS, 0.317; as for QHSC, no more than 0.2.
As for QSST, the “one-hybrid fitness for binding NBS DNA” value came out at 0.424.
The figure for QASN is no more than 0.2; for QAST it is 0.395; for QLSH it is no more than 0.2.
